GLP1R inv ag – qHTS of GLP-1 Receptor Inverse Agonists (Inhibition Mode). Glucagon-like peptide 1 receptor (Homo sapiens), P43220. HEK293 GLP-1R CRE-luciferase, luminescence, 24 h; GLP-1R form is constitutively active. Potency, µM (series often up to 38.3 µM), for the others: at the top dose activity change, negative = inhibition, hits mostly inhibitors. actives 1.6% (n = 410,000); further: on the % scale 0 is the no-effect control and ±100 the full control effect; nearly all actives have a fitted effect of over 55% in size
Target sequence (P43220 whole entry, looked up): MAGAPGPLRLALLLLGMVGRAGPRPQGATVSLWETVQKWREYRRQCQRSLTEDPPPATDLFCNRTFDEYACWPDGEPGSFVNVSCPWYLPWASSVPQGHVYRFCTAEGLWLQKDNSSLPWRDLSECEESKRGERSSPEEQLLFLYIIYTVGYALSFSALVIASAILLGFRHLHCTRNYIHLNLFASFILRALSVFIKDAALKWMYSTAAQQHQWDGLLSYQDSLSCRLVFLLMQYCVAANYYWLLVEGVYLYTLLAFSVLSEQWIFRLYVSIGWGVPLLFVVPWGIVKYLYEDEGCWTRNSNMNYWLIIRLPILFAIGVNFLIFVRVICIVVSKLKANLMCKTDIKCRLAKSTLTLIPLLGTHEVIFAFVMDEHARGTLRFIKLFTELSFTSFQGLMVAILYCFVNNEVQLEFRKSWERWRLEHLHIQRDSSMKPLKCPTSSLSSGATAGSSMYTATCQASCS
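Inverse agonists were sought by their lowering of basal cAMP reporter luciferase output in HEK293 cells stably carrying constitutively active human GLP-1R, after 24 h compound treatment.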
GLP-1R agonist – qHTS of GLP-1 Receptor Agonists | AID 624172, 2012 | Glucagon-like peptide 1 receptor (Homo sapiens), P43220 | actives 0.007% (n = 380,000) | Potency, µM (top dose mostly 45.6 µM), for inactives: top-dose activation, actives largely listed as activators | HEK293 GLP-1R CRE-luciferase, luminescence, 4-6 h; cells express a hypersensitive GLP-1R form; further: % of control where 0% means no effect
RORgamma inh – qHTS for inhibitors of ROR gamma transcriptional activity. Drosophila S2 Gal4-RORgamma UAS-luciferase reporter, 20 h. Potency, µM (series often up to 53.6 µM), for the others: top-dose activity change, negative = inhibition, actives largely listed as inhibitors. actives 5.4% (n = 310,000). AID 2551, 2010; further: on the % scale 0 is the no-effect control and ±100 the full control effect; nearly all actives have a fitted effect of over 60% in size
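Compounds are pin-transferred onto Drosophila Schneider cells expressing a copper-inducible Gal4–ROR gamma transactivation domain fusion. After 1 hr, copper sulfate is added to 700 uM final; luciferase is read 20 hr later.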
GLP1R cytotox – qHTS of GLP-1 Receptor Inverse Agonists: Cytotox Screen. HEK293 cAMP-luciferase reporter cells, luminescence, 24 h. actives 0.13% (n = 410,000). Potency, µM (top dose mostly 38.3 µM), for inactives: at the top dose activity change, negative = inhibition, hits mostly inhibitors;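 further: loss of luciferase light is scored as toxicity; on the % scale 0 is the no-effect control and ±100 the full control effect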
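Here, cytotoxicity is scored as loss of luminescence. The MLSMR collection was tested on cells seeded in medium containing 10% Nu serum, with a 24 hr compound exposure preceded by 12 hours of culture.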
Gal4-VP16 FLuc – VP16 counterscreen qHTS for inhibitors of ROR gamma transcriptional activity. AID 2546, 2010. Drosophila S2 Gal4-VP16 UAS-luciferase, luminescence, 20 h. Potency, µM (highest dose often 53.6 µM), inactives show top-dose activity, negative = inhibition, usual class: inhibitors. actives 3.5% (n = 310,000);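 further: Gal4-VP16 expression switched on by copper sulfate through the metallothionein promoter; on the % scale 0 is the no-effect control and ±100 the full control effect; nearly all actives have a fitted effect of over 50% in size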
Numbers without * were called inactive; i = inactive; ? = inconclusive; . = no result shown; [ ] = remark or other dose. An excerpt weighted towards active compounds, which were near 5.9% of everything screened. The call rests on the fitted dose curve; in most records, active means well fitted curve in the direction sought with a large enough effect; inconclusive means small, poorly fitted or top-dose-only effect, or another doubt; inactive means no such curve, though single readings can be large; an effect the other way counts as inactive or inconclusive. Potency means the concentration at half of the fitted maximal effect.

SMILES	GLP1R inv ag	GLP-1R agonist	RORgamma inh	GLP1R cytotox	Gal4-VP16 FLuc
COc1ccc(NC(=O)c2cccc([N+](=O)[O-])c2)cc1	30.8%	9.2%	-0.1%	17.5%	-9.8%
CC1(Cc2ccccc2Cl)C(=O)Nc2ccc(OC(F)(F)F)cc21 (stereo unspecified)	10µM*	-0.3%	.	4.1%	.
CSc1cccc(NC(=O)Cn2c(=O)n(Cc3ccccc3)c(=O)c3sc4ccccc4c32)c1	14.2%	1.1%	.	0.0%	.
CCc1cccc(C)c1NC(=O)Cn1cnc2c1c(=O)n(C)c(=O)n2C	-10.0%	.	.	3.1%	.
CCc1cc2c(cc3c(=O)n(CC(=O)N4CCN(c5cccc(C)c5C)CC4)nc(CC)n32)s1	-1.9%	.	.	4.4%	.
O=C(CCNS(=O)(=O)c1ccc2c(c1)CCCC(=O)N2)NCc1ccc(Cl)cc1	0.6%	-4.7%	.	-4.4%	.
Oc1ccc(-c2[nH]ncc2-c2ccc(Cl)cc2)c(O)c1	0.0%	-2.3%	-26.0%	-1.2%	-13.2%
CCCN(CCC)S(=O)(=O)c1ccc(C(=O)Nc2cc3oc4ccccc4c3cc2OC)cc1	-19.6%	-8.4%	8.6%	30.6%	?
COc1cccc(NC(=S)NC(Cc2ccccc2)c2ccccc2)c1 (stereo unspecified)	?	3.5%	.	?	.
CCOc1cc(/C=C2\SC(=S)N(N3CCOCC3)C2=O)ccc1O	-8.1%	-6.4%	6.0%	-17.2%	-5.7%
CCNC(=S)NNC(=O)Cn1nc(C)cc1C	31.6%	-12.2%	10µM*	-2.8%	-20.9%
CCCCC[C@H](O)/C=C/[C@H]1OC(O)C[C@H](O)[C@@H]1C/C=C\CC(=O)O (stereo partly specified)	.	.	8.9%	.	-0.3%
CNC(=O)C1(C(F)(F)F)CC(CCCO)CCCO1 (stereo unspecified)	.	.	11.7%	.	-7.3%
Cc1ccc(Nc2c3c(nc4ccccc24)CCC3)cc1F	?	-2.3%	.	?	.
CC1CCCN(CCOc2ccc3ccccc3c2Br)C1 (stereo unspecified)	10µM*	19.6%	4.5%	?	-3.5%
COc1cccc(C(=O)NC(=S)Nc2ccccc2N2CCCCC2)c1	5.62µM*	15.9%	2.51µM*	0.0%	5.01µM*
CCCS(=O)(=O)N1CC(=O)N(c2cccc(Cl)c2C)C(C)(C(=O)NC2CCCC2)C1 (stereo unspecified)	1.2%	.	.	-3.5%	.
CCC1CCc2sc(C(=O)NCC(c3ccccc3OC)N3CCCC3)cc2C1 (stereo unspecified)	5.01µM*	18.8%	.	?	.
CCOC(=O)c1ccc(NC(=S)NCc2ccco2)cc1	?	-2.0%	10µM*	-8.8%	-22.5%
CC1=NN(c2ccccc2)C(=O)C1C=Nc1ccccc1O (stereo unspecified)	?	0.9%	2µM*	-28.2%	4.47µM*
COc1ccc(-c2c(C)[nH]n3c(=O)c(Cc4ccccc4)c(C)nc23)cc1	?	-11.8%	2.51µM*	-24.0%	3.16µM*
CCCOc1cccc(C2C(C(=O)c3ccc(C)o3)=C(O)C(=O)N2c2nc(C)c(C(C)=O)s2)c1 (stereo unspecified)	19.2%	-0.3%	14.1µM*	0.2%	-2.1%
COC(=O)Cc1ccc(NC(=S)N2CCCC(CO)C2)cc1 (stereo unspecified)	?	-10.4%	11.2µM*	-5.0%	7.94µM*
CCOc1ccc(-c2csc(NC(=O)CSC3=NC(=O)CN3C(C)=O)n2)c2ccccc12	21.6%	1.6%	11.2µM*	2.9%	7.94µM*
O=C(N/N=C/c1ccccc1O)C(=O)N1CCCCCC1	?	-4.4%	12.6µM*	-2.7%	12.6µM*
SMILES	GLP1R inv ag	GLP-1R agonist	RORgamma inh	GLP1R cytotox	Gal4-VP16 FLuc
CC(C)(C)c1ccc(Oc2cccc(C3CC(=O)C(C4NCCc5ccccc54)C(=O)C3n3cncn3)c2)cc1 (stereo unspecified)	6.31µM*	-4.7%	-23.3%	-22.4%	-5.1%
O=c1c(-c2cc3ccccc3[nH]2)nc2ccccc2n1C(CCc1ccccc1)c1nc2ccccc2[nH]1 (stereo unspecified)	3.16µM*	.	.	i	.
COc1ccc(S(=O)(=O)N2CCCc3ccccc32)cc1[N+](=O)[O-]	11.2µM*	21.6%	?	-12.8%	1.7%
CC(C)=NO[C@@H](C)c1cn([C@H](CO)Cc2ccccc2)nn1	.	.	3.7%[10 µM]	.	-5.4%[10 µM]
Cc1cc(C(=O)COC(=O)c2ccc(O)cc2)c(C)n1CC(F)(F)F	?	19.0%	.	-12.1%	.
O=C(N/N=C\C=C\c1ccco1)c1cncc(Br)c1	7.9%	4.9%	2.24µM*	0.5%	?
COc1cc(NC(=S)NCc2ccco2)cc(OC)c1	-8.3%	7.5%	5.62µM*	-12.0%	4.2%[0.365 µM]
CCOC(=O)c1cnc(-n2nc(C)cc2C)nc1Nc1ccc(C)cc1	?	0.1%	0.562µM*	?	0.794µM*
CCC(C(=O)OCC(=O)Nc1cc(C)ccc1OC)c1ccccc1 (stereo unspecified)	10µM*	21.6%	12.1%	-7.6%	5.2%
CC1CCc2c(sc3ncnc(SCC(=O)Nc4ccc(C(=O)O)cc4)c23)C1 (stereo unspecified)	11.5%	2.7%	-15.1%	-3.9%	-0.6%
O=C(N/N=C/c1ccc(OC(F)F)cc1)c1ccc(CSc2nc3ccccc3[nH]2)cc1	-1.2%	11.2%	20.2%	?	-2.0%
C/C(=N\NC(=O)c1ccncc1)C12CC3CC(CC(C3)C1)C2	-3.4%	-0.7%	2.3%	-13.1%	-8.0%
COC(=O)/C=C/C(=O)Nc1cccc(C(F)(F)F)c1	7.94µM*	8.3%	?	?	-5.8%
CC(=O)c1ccc(N2CCN(C(=O)Nc3cn(CC(C)C)c(=O)c4ccccc34)CC2)cc1	0.7%	-4.5%	.	-5.2%	.
O=C(/C=C/Nc1ccc([N+](=O)[O-])cc1Br)c1cccc2ccccc12	-16.9%	-15.1%	2.51µM*	-13.2%	?
FC(F)(F)c1cc(CCN2C(=S)NC[C@@H]2Cc2ccccc2)cc(C(F)(F)F)c1	7.94µM*	3.9%	3.55µM*	?	2.82µM*
O=C(NCCSc1ccc(Cl)cc1)c1ccc(CN2CCOCC2)cc1	-5.8%[7.66 µM]	11.6%	24.0%	-0.9%[7.66 µM]	10.6%
CCc1ccc(Nc2nnc(SCC(=O)Nc3cccnc3Cl)s2)cc1	-5.3%	8.9%	11.2µM*	-9.5%	?
COc1ccc(C(=O)/C=C/C(=O)N(CC(=O)NC2CCCCC2)CC2CCCO2)c(O)c1 (stereo unspecified)	-7.4%	0.8%	6.31µM*	-11.3%	3.16µM*
CCN1CCCC(Sc2nc3c([nH]2)c(=S)n(C)c(=O)n3C)C1 (stereo unspecified)	4.47µM*	-0.4%	3.98µM*	?	6.31µM*
COc1ccccc1/C=N/NC(=O)c1ccc(Br)cc1	0.0%	15.8%	12.6µM*	-15.9%	-8.6%
COc1ccc(CNC(=O)CCCCCn2c(=O)[nH]c3ccccc3c2=O)cc1	7.6%	.	.	0.3%	.
Cc1ccccc1Nc1ncnc2c1cnn2-c1ccccc1	?	14.4%	?	3.8%	15.8µM*
Cc1cccc(-n2cc(-c3ccccc3)c3c(NN4CCOCC4)ncnc32)c1	0.0%	10.9%	6.31µM*	0.7%	?
